Values without a mark were called inactive. Inconclusive results are not listed. Entries that show only a call come without a potency. Calls of active or inactive are those of the source. Unless noted, the call rests on the fitted dose curve; in most records, active means well fitted curve in the direction sought with a large enough effect in the repeat runs; inconclusive means weak or mixed curves; inactive means no such curve, though single readings can be large; an effect the other way counts as inactive or inconclusive.
Columns and labels:
[1] = qHTS assay for small molecule agonists of the p53 signaling pathway (AID 651631; calls by dose curve; further: nearly all actives have a fitted effect of over 15% in size)
Summary of the method: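 Quantitative high-throughput format: 4,000 p53RE-bla HCT-116 cells/well, 5 h pre-incubation, 16 h compound exposure at 37 °C, 2 h room-temperature substrate step, fluorescence intensity measured.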

[2] = qHTS assay for small molecules that induce genotoxicity in human embryonic kidney cells expressing luciferase-tagged ATAD5 (AID 651632); further: nearly all actives have a fitted effect of over 15% in size
Summary of the method: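 Concentration-response screen for ATAD5 upregulation in HEK293T luciferase reporter cells; 16 hr treatment at 37C, then luminescence after 30 min with Amplite at room temperature.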

[3] = qHTS assay for small molecule agonists of the p53 signaling pathway - cell viability (AID 651633; calls by dose curve;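 further: p53RE-bla HCT reporter cells with a stable beta-lactamase p53 reporter; series mostly up to about 83 µM; nearly all actives have a fitted effect of over 30% in size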)
Summary of the method: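 Viability counter-read: CellTiter-Glo luminescence (30 min, room temperature) in the same p53RE-bla plates. These plates had been exposed to compounds for 16 h at 37 C.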

[4] = qHTS assay for small molecules that induce genotoxicity in human embryonic kidney cells expressing luciferase-tagged ATAD5 - cell viability (AID 651634; calls by dose curve; further: nearly all actives have a fitted effect of over 25% in size)
Summary of the method: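 15.5 hr compound or vehicle exposure of HEK293T cells expressing luciferase-tagged ATAD5 at 37C; live-cell protease activity is read by fluorescence after 30 min of CellTiter-Fluor.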

[5] = qHTS assay for small molecule disruptors of the mitochondrial membrane potential - cell viability (AID 720634; calls by dose curve;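 further: human HepG2 liver cancer cells; series mostly up to about 83 µM; nearly all actives have a fitted effect of over 20% in size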)
Summary of the method: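 In this qHTS format, HepG2 cells plated overnight were pinned with compound, incubated 1 hr, and assayed for ATP luminescence with CellTiter-Glo after m-MPI dye addition.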

[6] = qHTS assay for small molecule disruptors of the mitochondrial membrane potential (AID 720635); further: potency means the concentration at half of the fitted maximal effect
Summary of the method: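 Mitochondrial membrane potential tracked with Mito-MPS dye, red aggregates (ex 540/em 590 nm) against green monomers (ex 490/em 535 nm). Compound treatment 1 hr at 37C, dye 30 min in HepG2.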

[7] = qHTS assay to test for compound auto fluorescence at 590 nm (red) in HepG2 cells (AID 720674)
Summary of the method: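 We screened compounds on adherent HepG2 cells, incubating them for an hour at 37 C in 5% CO2 before reading emission at 590 nm under 540 nm excitation; values reflect equivalence to Rose Bengal sodium fluorescence.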

[8] = qHTS assay to test for compound auto fluorescence at 535 nm (green) in HepG2 cells (AID 720675)
[9] = qHTS assay to test for compound auto fluorescence at 460 nm (blue) in HEK293 cells (AID 720678)
Summary of the method: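 Blue read-out at excitation 405 nm and emission 460 nm follows overnight compound exposure of HEK293 cells at 37C in 5% CO2. Activity is given as auto fluorescence equivalency to triamterene.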

[10] = qHTS assay to test for compound auto fluorescence at 590 nm (red) in HEK293 cells (AID 720679)
Summary of the method: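 Red channel, Ex/Em 540/590nm; signal expressed as equivalency to Rose Bengal sodium. HEK293, 2,000 cells/well, 10% dialyzed FBS; 23 nL compound pinned after 4-5 hr attachment; overnight 37C/5% CO2 before reading.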

[11] = qHTS assay to test for compound auto fluorescence at 535 nm (green) in HEK293 cells (AID 720680)
[12] = qHTS assay to test for compound auto fluorescence at 460 nm (blue) in HEK293 cell free culture (AID 720681)
Summary of the method: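 Blue fluorescence (Ex 405/Em 460 nm, triamterene-equivalent) was read immediately after pin transfer of compound or DMSO into medium (DMEM, 10% FBS) without cells.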

[13] = qHTS assay to test for compound auto fluorescence at 535 nm (green) in HEK293 cell free culture (AID 720682)
Summary of the method: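 Measurement is a direct plate read of green fluorescence (485 nm in, 535 nm out) after compound addition to serum-supplemented DMEM lacking cells, with fluorescein used to express intensities.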

[14] = qHTS assay to test for compound auto fluorescence at 590 nm (red) in HEK293 cell free culture (AID 720683)
Summary of the method: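 Red-channel autofluorescence of compounds in culture medium (DMEM, 10% FBS), no cells, measured at 540/590 nm. Rose Bengal sodium is the reference fluorophore for equivalence.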

[15] = qHTS assay to test for compound auto fluorescence at 590 nm (red) in HepG2 cell free culture (AID 720684)
Summary of the method: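 No cells present: MEM + 10% FBS only. Compound pinned in, red label read (540/590 nm). Activity = fluorescence equivalent to Rose Bengal sodium.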

[16] = qHTS assay to test for compound auto fluorescence at 460 nm (blue) in HepG2 cell free culture (AID 720685)
Summary of the method: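 Cell-free plates of MEM plus 10% FBS received 23 nL compound or DMSO vehicle; blue-channel (405/460 nm) intensity scored against triamterene as reference fluorophore.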

[17] = qHTS assay to test for compound auto fluorescence at 535 nm (green) in HepG2 cell free culture (AID 720686)
[18] = qHTS assay to test for compound auto fluorescence at 460 nm (blue) in HepG2 cells (AID 720687)
Summary of the method: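 Blue-channel autofluorescence (Ex/Em 405/460 nm, triamterene-equivalent) was measured after 1 hr compound exposure at 37 C, 5% CO2. Cells were HepG2, plated overnight at 37 C in MEM plus 10% FBS.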

[19] = target: Glucocorticoid receptor (Homo sapiens) (UniProt P04150); test: qHTS assay to identify small molecule agonists of the glucocorticoid receptor (GR) signaling pathway (AID 720691; active means well fitted activation curve with a large enough effect in the signal ratio in the repeat runs, not every such curve was filed as active; the % refers to the signal ratio)
Summary of the method: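 Measures GR pathway activation through a GRE-beta-lactamase reporter stably integrated in HeLa cells, with 18 h compound treatment at 37 C and fluorescence detection using a FRET substrate.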

[20] = target: Glucocorticoid receptor (Homo sapiens) (UniProt P04150); test: qHTS assay to identify small molecule antagonists of the glucocorticoid receptor (GR) signaling pathway (AID 720692; active means well fitted inhibition curve with a large enough effect in the signal ratio in the repeat runs, not every such curve was filed as active; the % refers to the signal ratio)
Summary of the method: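 Tox21 10K library screened in concentration-response for blockade of dexamethasone (5 nM final)-induced GRE-bla reporter activity in HeLa cells; 18 h treatment, fluorescence read.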

Sequence of Glucocorticoid receptor (Homo sapiens) (P04150 whole entry, looked up): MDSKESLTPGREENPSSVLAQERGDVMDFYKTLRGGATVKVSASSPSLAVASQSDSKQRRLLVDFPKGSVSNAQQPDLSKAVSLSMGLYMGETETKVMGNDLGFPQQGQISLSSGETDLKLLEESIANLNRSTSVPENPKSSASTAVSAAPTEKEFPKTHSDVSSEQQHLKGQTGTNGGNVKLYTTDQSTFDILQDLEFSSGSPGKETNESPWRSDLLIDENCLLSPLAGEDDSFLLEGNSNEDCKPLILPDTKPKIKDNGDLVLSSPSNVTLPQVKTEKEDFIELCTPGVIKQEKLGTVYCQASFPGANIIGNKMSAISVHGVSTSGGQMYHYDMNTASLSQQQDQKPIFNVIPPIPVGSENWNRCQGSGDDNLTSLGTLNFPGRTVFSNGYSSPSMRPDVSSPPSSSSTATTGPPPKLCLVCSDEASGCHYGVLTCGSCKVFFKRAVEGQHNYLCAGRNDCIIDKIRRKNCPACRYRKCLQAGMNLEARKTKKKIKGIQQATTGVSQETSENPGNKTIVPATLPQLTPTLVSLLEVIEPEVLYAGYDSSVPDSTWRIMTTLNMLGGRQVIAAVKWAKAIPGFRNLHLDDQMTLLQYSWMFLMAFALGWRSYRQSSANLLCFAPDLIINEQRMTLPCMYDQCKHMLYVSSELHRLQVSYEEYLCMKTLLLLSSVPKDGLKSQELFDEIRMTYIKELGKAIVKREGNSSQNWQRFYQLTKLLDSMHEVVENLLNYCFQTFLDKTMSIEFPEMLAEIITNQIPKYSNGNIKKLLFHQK

## CSc1nc(NC2CC2)nc(NC(C)(C)C)n1
[1]
  Potency: inactive
[2]
  Potency: inactive
[3]
  Potency: inactive
[4]
  Potency: inactive
[5]
  Potency: inactive
[6]
  Potency: 8.63 µM (active)
[7]
  outcome: inactive
[8]
  outcome: inactive
[9]
  Potency: inactive
[10]
  outcome: inactive
[11]
  outcome: inactive
[12]
  Potency: inactive
[13]
  outcome: inactive
[14]
  outcome: inactive
[15]
  outcome: inactive
[16]
  Potency: inactive
[17]
  outcome: inactive
[18]
  Potency: inactive

## Cc1cc(C)cc(OCC2CNC(=O)O2)c1 (centres undefined)
[1]
  Potency: inactive
[2]
  Potency: inactive
[3]
  Potency: inactive
[4]
  Potency: inactive
[5]
  Potency: inactive
[6]
  Potency: inactive
[7]
  outcome: inactive
[8]
  outcome: inactive
[9]
  Potency: inactive
[10]
  outcome: inactive
[11]
  outcome: inactive
[12]
  Potency: inactive
[13]
  outcome: inactive
[14]
  outcome: inactive
[15]
  outcome: inactive
[16]
  Potency: inactive
[17]
  outcome: inactive
[18]
  Potency: inactive
[19]
  Potency: inactive
[20]
  Potency: inactive

## Cc1cc(C)c(NC(=O)CN(CC(=O)O)CC(=O)O)c(C)c1Br
[1]
  Potency: inactive
[2]
  Potency: inactive
[3]
  Potency: inactive
[4]
  Potency: inactive
[5]
  Potency: inactive
[6]
  Potency: inactive
[7]
  outcome: inactive
[8]
  outcome: inactive
[9]
  Potency: inactive
[10]
  outcome: inactive
[11]
  outcome: inactive
[12]
  Potency: inactive
[13]
  outcome: inactive
[14]
  outcome: inactive
[15]
  outcome: inactive
[16]
  Potency: inactive
[17]
  outcome: inactive
[18]
  Potency: inactive
[19]
  Potency: inactive

## N#CCc1ccccc1[N+](=O)[O-]
[1]
  Potency: inactive
[2]
  Potency: inactive
[3]
  Potency: inactive
[4]
  Potency: inactive
[5]
  Potency: inactive
[6]
  Potency: inactive
[7]
  outcome: inactive
[8]
  outcome: inactive
[9]
  Potency: inactive
[10]
  outcome: inactive
[11]
  outcome: inactive
[12]
  Potency: inactive
[13]
  outcome: inactive
[14]
  outcome: inactive
[15]
  outcome: inactive
[16]
  Potency: inactive
[17]
  outcome: inactive
[18]
  Potency: inactive

## O=C(O)c1ccc[n+]([O-])c1
[1]
  Potency: inactive
[2]
  Potency: inactive
[3]
  Potency: inactive
[4]
  Potency: inactive
[5]
  Potency: inactive
[6]
  Potency: inactive
[7]
  outcome: inactive
[8]
  outcome: inactive
[9]
  Potency: inactive
[10]
  outcome: inactive
[11]
  outcome: inactive
[12]
  Potency: inactive
[13]
  outcome: inactive
[14]
  outcome: inactive
[15]
  outcome: inactive
[16]
  Potency: inactive
[17]
  outcome: inactive
[18]
  Potency: inactive
[19]
  Potency: inactive
[20]
  Potency: inactive

## CC(C)N1C(=O)c2ccccc2C1=O
[1]
  Potency: inactive
[2]
  Potency: inactive
[3]
  Potency: inactive
[4]
  Potency: inactive
[5]
  Potency: inactive
[6]
  Potency: inactive
[7]
  outcome: inactive
[8]
  outcome: inactive
[9]
  Potency: inactive
[10]
  outcome: inactive
[11]
  outcome: inactive
[12]
  Potency: inactive
[13]
  outcome: inactive
[14]
  outcome: inactive
[15]
  outcome: inactive
[16]
  Potency: inactive
[17]
  outcome: inactive
[18]
  Potency: inactive

## C=C(C)C(=O)NCCC[N+](C)(C)C
[1]
  Potency: inactive
[2]
  Potency: inactive
[3]
  Potency: inactive
[4]
  Potency: inactive
[5]
  Potency: inactive
[6]
  Potency: inactive
[7]
  outcome: inactive
[8]
  outcome: inactive
[9]
  Potency: inactive
[10]
  outcome: inactive
[11]
  outcome: inactive
[12]
  Potency: inactive
[13]
  outcome: inactive
[14]
  outcome: inactive
[15]
  outcome: inactive
[16]
  Potency: inactive
[17]
  outcome: inactive
[18]
  Potency: inactive
[19]
  Potency: inactive
[20]
  Potency: inactive

## CCCCC1CCCCC(=O)O1 (centres undefined)
[1]
  Potency: inactive
[2]
  Potency: inactive
[3]
  Potency: inactive
[4]
  Potency: inactive
[5]
  Potency: inactive
[6]
  Potency: inactive
[7]
  outcome: inactive
[8]
  outcome: inactive
[9]
  Potency: inactive
[10]
  outcome: inactive
[11]
  outcome: inactive
[12]
  Potency: inactive
[13]
  outcome: inactive
[14]
  outcome: inactive
[15]
  outcome: inactive
[16]
  Potency: inactive
[17]
  outcome: inactive
[18]
  Potency: inactive
[19]
  Potency: inactive
[20]
  Potency: inactive

## CC(=O)N[C@@H](CCC(N)=O)C(=O)O
[1]
  Potency: inactive
[2]
  Potency: inactive
[3]
  Potency: inactive
[4]
  Potency: inactive
[5]
  Potency: inactive
[6]
  Potency: inactive
[7]
  outcome: inactive
[8]
  outcome: inactive
[9]
  Potency: inactive
[10]
  outcome: inactive
[11]
  outcome: inactive
[12]
  Potency: inactive
[13]
  outcome: inactive
[15]
  outcome: inactive
[16]
  Potency: inactive
[17]
  outcome: inactive
[18]
  Potency: inactive
[19]
  Potency: inactive
[20]
  Potency: inactive

## NC(=O)c1ncn([C@@H]2O[C@H](CO)[C@@H](O)[C@H]2O)c1N
[1]
  Potency: inactive
[2]
  Potency: inactive
[3]
  Potency: inactive
[4]
  Potency: inactive
[5]
  Potency: inactive
[6]
  Potency: inactive
[7]
  outcome: inactive
[9]
  Potency: inactive
[10]
  outcome: inactive
[11]
  outcome: inactive
[12]
  Potency: inactive
[13]
  outcome: inactive
[14]
  outcome: inactive
[15]
  outcome: inactive
[16]
  Potency: inactive
[17]
  outcome: inactive
[18]
  Potency: inactive

## CC(C)CCCCCCN
[1]
  Potency: inactive
[2]
  Potency: inactive
[3]
  Potency: inactive
[4]
  Potency: inactive
[5]
  Potency: inactive
[6]
  Potency: inactive
[7]
  outcome: inactive
[9]
  Potency: inactive
[10]
  outcome: inactive
[11]
  outcome: inactive
[12]
  Potency: inactive
[13]
  outcome: inactive
[14]
  outcome: inactive
[15]
  outcome: inactive
[16]
  Potency: inactive
[17]
  outcome: inactive
[18]
  Potency: inactive
[19]
  Potency: inactive
[20]
  Potency: inactive

## CC(C)=CCC/C(C)=C/C(=O)O
[1]
  Potency: inactive
[2]
  Potency: inactive
[3]
  Potency: inactive
[4]
  Potency: inactive
[5]
  Potency: inactive
[6]
  Potency: inactive
[7]
  outcome: inactive
[8]
  outcome: inactive
[9]
  Potency: inactive
[10]
  outcome: inactive
[11]
  outcome: inactive
[12]
  Potency: inactive
[13]
  outcome: inactive
[15]
  outcome: inactive
[16]
  Potency: inactive
[17]
  outcome: inactive
[18]
  Potency: inactive
[19]
  Potency: inactive
[20]
  Potency: inactive

## C#CC(O)CCCCC (centres undefined)
[1]
  Potency: inactive
[2]
  Potency: inactive
[3]
  Potency: inactive
[4]
  Potency: inactive
[5]
  Potency: inactive
[7]
  outcome: inactive
[8]
  outcome: inactive
[9]
  Potency: inactive
[10]
  outcome: inactive
[11]
  outcome: inactive
[12]
  Potency: inactive
[13]
  outcome: inactive
[14]
  outcome: inactive
[15]
  outcome: inactive
[16]
  Potency: inactive
[17]
  outcome: inactive
[18]
  Potency: inactive
